Results on 14 compounds are retold here after PubChem BioAssay.

A short description of assay [1]: inhibitors of TNFa-induced NFkB p65 translocation, primary screen, imaging, HUVEC, MLSMR starter and 10KST1 sets (AID 438).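 Further: compound added about 3h40 before a 20 min TNFalpha stimulation.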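 On inhibition: signal is the nuclear over cytoplasmic p65 intensity ratio per well.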 The settings on record: HUVEC TNFa-induced p65 nuclear translocation; cell count: measured here: nuclei count (cytotoxicity indicator), at 2.08 µM; inhibition: at 2 µM, stronger effect = higher value, 0% TNFa-plus-vehicle, 100% no-TNFa wells.
Assay [2] in a line: inhibitors of mutant huntingtin aggregation, primary screen, imaging, exon1htt(103Q)mCFP cells, high-content imaging (AID 483;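 active means visual image review flags a hit and inhibition of aggregation exceeds 20%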;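 further: compound exposure lasted 3 days before fixation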;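 on nuclei count: percent of the per-plate median nuclei count of sample wells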). The following applies: exon1htt(103Q)mCFP cell line, aggregate imaging, at 2 µM; inhibition of aggregation: stronger effect = higher value; nuclei count: measured here: cell count, toxicity.
Assay [3] can be described thus: inhibitors of E-selectin induction by TNFa, primary screen, imaging, HUVEC, immunofluorescence, MLSMR starter and 10KST1 sets (AID 487;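 active means visually confirmed hit in the image check and inhibition above 20%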;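 on inhibition: signal is fraction of cell area covered by stained E-selectin grains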;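 on nuclei count: 100% = median nuclei count of all wells on the same plate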). The settings on record: HUVEC TNFalpha-induced E-selectin immunofluorescence imaging, at 2 µM; inhibition: stronger effect = higher value; nuclei count: measured here: cell number, toxicity.
Assay [4] concerns the target Voltage-gated potassium channel subunit beta-2 (Rattus norvegicus) (UniProt P62483). Kind of assay: KvBeta enzyme negative modulators, primary screen, biochemical, NADPH fluorescence (AID 622;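 active means fluorescence slope higher than the sample average by over 3 SD, cut at about -0.22 in these data, passing the limit was not always enough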;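 further: slope of raw intensity against log time taken from 70 to 1610 s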). The following applies: recombinant KvBeta, 4-cyanobenzaldehyde reduction, at 10 µM, stronger effect = higher value.
Assay [5] shares this target. Kind of assay: KvBeta positive modulators, primary screen, biochemical, NADPH fluorescence (AID 623;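 active means NADPH fluorescence slope more negative than the mean of all samples by about 3 SD, 99.7% confidence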;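 further: fluorescence intensity change per second fitted from 20 to 320 s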). The following applies: Recombinant KvBeta, NADPH fluorescence decrease slope, 10 min; at 10 µM; stronger effect = lower value.
Assay [6] has as its target Alpha-2C adrenergic receptor (Homo sapiens) (UniProt P18825). Kind of assay: modulators of alpha2C/GIRK thallium flux, primary screen, cell-based, HEK293 alpha2C/GIRK1/2 (AID 624;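 active means fluorescence slope after compound addition differing from the mean of all screened samples at 99.7% confidence, in either direction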;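 further: slope of fluorescence ratio to pre-addition baseline per second over 15 to 24 s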). The following applies: thallium flux BTC fluorescence, at 10 µM, actives lie on both sides.
Assay [7] can be described thus: inhibitors of Sendai virus-induced IRF3 signaling, primary screen, TLR/RLR signaling modifier project, cell-based, Sendai virus stimulus, luciferase, 10K MLSCN set (AID 602276;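 active means inhibition at or above 50% at 10 µM; inactive means inhibition below 50%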;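 further: firefly luciferase from ISG56 promoter only with Renilla not read in this screen; 0% = Sendai virus plus DMSO and 100% = medium plus DMSO without virus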). The settings on record: HEK293 RL24 IRF3 luciferase reporter, at 10 µM, stronger effect = higher value. On the technique in general: A reporter such as luciferase makes a cellular process visible.
The nature of assay [8]: inhibitors of poly I:C-induced TLR3 signaling, primary screen, cell-based, poly I:C stimulus, luciferase, 10K MLSCN set (AID 602277;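 active means inhibition of the reporter signal at or above 50%; inactive means inhibition below 50%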). The settings on record: HEK293-TLR3 RL24 IRF3 luciferase reporter, at 10 µM, stronger effect = higher value.

Active and inactive are the calls of the source.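 How the source made its calls, unless noted: active means inhibition above 20% together with a positive visual image hit; inconclusive means visual image hit but inhibition not above 20%; inactive means no visual image hit.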

Sequence of Voltage-gated potassium channel subunit beta-2 (Rattus norvegicus) (P62483 whole entry, looked up): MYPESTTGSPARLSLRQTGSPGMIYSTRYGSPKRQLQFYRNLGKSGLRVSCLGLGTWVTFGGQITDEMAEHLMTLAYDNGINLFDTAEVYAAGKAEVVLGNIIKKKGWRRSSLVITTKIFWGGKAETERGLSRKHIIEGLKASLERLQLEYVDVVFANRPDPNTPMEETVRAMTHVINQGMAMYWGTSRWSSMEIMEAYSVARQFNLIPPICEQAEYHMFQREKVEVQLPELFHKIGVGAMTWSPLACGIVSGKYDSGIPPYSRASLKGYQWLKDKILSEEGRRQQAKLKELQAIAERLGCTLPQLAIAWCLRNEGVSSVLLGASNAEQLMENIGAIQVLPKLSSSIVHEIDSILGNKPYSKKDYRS
Sequence of Alpha-2C adrenergic receptor (Homo sapiens) (P18825 whole entry, looked up): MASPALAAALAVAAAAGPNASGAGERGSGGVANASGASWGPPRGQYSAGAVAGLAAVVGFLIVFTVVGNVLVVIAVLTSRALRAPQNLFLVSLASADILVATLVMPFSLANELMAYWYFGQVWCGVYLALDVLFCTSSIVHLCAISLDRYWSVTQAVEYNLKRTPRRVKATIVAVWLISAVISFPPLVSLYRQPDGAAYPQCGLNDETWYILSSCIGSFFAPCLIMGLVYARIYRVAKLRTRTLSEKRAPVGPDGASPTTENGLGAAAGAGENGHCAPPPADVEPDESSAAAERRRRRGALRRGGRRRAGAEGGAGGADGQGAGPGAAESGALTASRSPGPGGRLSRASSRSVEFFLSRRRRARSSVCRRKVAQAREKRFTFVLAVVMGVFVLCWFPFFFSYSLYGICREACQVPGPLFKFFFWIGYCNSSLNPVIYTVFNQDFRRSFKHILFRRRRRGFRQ

As for `Cc1cc(C)n(-c2nc3c(c(=O)[nH]c(=O)n3C)n2Cc2ccc(F)cc2)n1`, the cell count in assay [1] amounted to 402. The inhibition in assay [1] was 1.3% (inactive); in assay [3], -7.5% (inactive); in assay [7], 13% (inactive); in assay [8], 13.7% (inactive). Moreover, the inhibition of aggregation in assay [2] was -21.6% (inactive). For the same compound, the values for the nuclei count in assay [2] and in assay [3] were 94.4% and 102%, respectively. For the same compound, in assay [4], the fluorescence slope is -0.324 (inactive). For the same compound, in assay [5], the NADPH fluorescence slope is -3.8e-05 (inactive). In addition, in assay [6], the slope was 0.00739 (inactive).
Consider `Nc1cc(-c2ccc(Br)cc2)nn1S(=O)(=O)c1ccccc1`, for which, in assay [1], the cell count came out at 807. In addition, the inhibition in assay [1] was 6.9% (inactive); in assay [3], -57.9% (inactive); in assay [7], 6.44% (inactive); in assay [8], 32.2% (inactive). The inhibition of aggregation in assay [2] was -1% (inactive). The values for the nuclei count in assay [2] and in assay [3] were 93.9% and 109%, respectively. Besides, the fluorescence slope in assay [4] was -0.609 (inactive). Moreover, the NADPH fluorescence slope in assay [5] is -1.6e-05 (inactive). Moreover, the slope in assay [6] was 0.00722 (inactive).
On to `O=C(NCCC1=CCCCC1)C1CC(=O)N(C2CCCCCC2)C1` (centres undefined), for which the cell count in assay [1] came out at 645. Moreover, the inhibition is -4.4% (inactive) in assay [1], -41.7% (inactive) in assay [3], 5.65% (inactive) in assay [7] and 27.5% (inactive) in assay [8]. Further, the inhibition of aggregation in assay [2] was -46.5% (inactive). Besides, the nuclei count in assay [2] was 45.9%; in assay [3] it was 126%. Besides, the fluorescence slope in assay [4] was -0.367 (inactive). For the same compound, the NADPH fluorescence slope in assay [5] is -6.2e-05 (inactive). The slope in assay [6] is 0.00623 (inactive).
With `O=C(c1ccco1)N1CCN(c2cccc(Cl)c2)CC1`, the cell count in assay [1] stood at 665. Moreover, the inhibition in assay [1] is -1.9% (inactive); in assay [3], 24.2% (inactive); in assay [7] it was -26.6% (inactive); in assay [8], -76.9% (inactive). Besides, the inhibition of aggregation in assay [2] was 5.4% (inactive). Also, the nuclei count came to 115% in assay [2] and 91.6% in assay [3]. Besides, the fluorescence slope in assay [4] was -0.507 (inactive). Further, in assay [5], the NADPH fluorescence slope is -7.7e-05 (inactive). Also, the slope in assay [6] was 0.00406 (inactive).
For the compound `OCCNCCCCOc1ccccc1F`, the cell count in assay [1] stood at 765. Also, the inhibition in assay [1] is -1.5% (inactive); in assay [3], 33.1% (inactive); in assay [7], -4.78% (inactive); in assay [8], 2.08% (inactive). Moreover, the inhibition of aggregation in assay [2] is -2.5% (inactive). In addition, the nuclei count in assay [2] stood at 91.8%; in assay [3], 91.1%. The fluorescence slope in assay [4] is -0.387 (inactive). For the same compound, the NADPH fluorescence slope in assay [5] was 1.2e-05 (inactive). Moreover, the slope in assay [6] was 0.00574 (inactive).
In the case of `O=C(Nc1ccc(N2C(=O)C3C4C=CC(C4)C3C2=O)cc1)Nc1nncs1` (centres undefined), the cell count in assay [1] was 668. For the same compound, the inhibition in assay [1] is -9.8% (inactive); in assay [3], -77.5% (inactive); in assay [7], 2.97% (inactive); in assay [8], -2% (inactive). Besides, the inhibition of aggregation in assay [2] is 4.9% (inactive). In addition, the nuclei count came to 92% in assay [2] and 125% in assay [3]. Also, the fluorescence slope in assay [4] was -0.579 (inactive). Besides, the NADPH fluorescence slope in assay [5] is 6.4e-08 (inactive). For the same compound, in assay [6], the slope is 0.0068 (inactive).
On to `Cn1c(NC(=O)c2cccc(Cn3cc(Cl)cn3)c2)nc2ccccc21`, for which the cell count in assay [1] was 778. The inhibition was -2.9% (inactive) in assay [1], -61.1% (inactive) in assay [3], -25.1% (inactive) in assay [7] and -112% (inactive) in assay [8]. For the same compound, the inhibition of aggregation in assay [2] was -32.7% (inactive). The nuclei count amounted to 104% in assay [2] and 113% in assay [3]. In assay [4], the fluorescence slope was -0.548 (inactive). Moreover, in assay [5], the NADPH fluorescence slope is -1.6e-05 (inactive). The slope in assay [6] is 0.00464 (inactive).
Turning to `O=C(NCCCn1ccnc1)c1cnn2c1NC(c1ccccc1)CC2C(F)(F)F` (centres undefined), the cell count in assay [1] stood at 616. Further, the inhibition in assay [1] was -4.9% (inactive); in assay [3], 6.6% (inactive); in assay [7], -0.0558% (inactive); in assay [8], 15.6% (inactive). For the same compound, the inhibition of aggregation in assay [2] is -5.5% (inactive). For the same compound, the figures for the nuclei count in assay [2] and in assay [3] were 98.3% and 93%, respectively. The fluorescence slope in assay [4] was -0.389 (inactive). In addition, in assay [5], the NADPH fluorescence slope is 3.1e-05 (inactive). Moreover, the slope in assay [6] was 0.00374 (inactive).
Take `Cc1nnc(NC(=O)CSc2cn(CCNC(=O)c3ccccc3)c3ccccc23)s1`: the cell count in assay [1] is 651. Besides, the inhibition in assay [1] is -9.6% (inactive); in assay [3], -12.7% (inactive); in assay [7] it was -1.29% (inactive); in assay [8], -44.3% (inactive). The inhibition of aggregation in assay [2] is 28.2% (inactive). Moreover, the values for the nuclei count in assay [2] and in assay [3] were 70.8% and 106%, respectively. Moreover, the fluorescence slope in assay [4] is -0.452 (inactive). The NADPH fluorescence slope in assay [5] is 5.8e-06 (inactive). The slope in assay [6] was 0.00437 (inactive).
Regarding `CCOC(=O)C1CCN(c2c(N3CCCCCC3)c(=O)c2=O)CC1`, the cell count in assay [1] was 897. Besides, the inhibition in assay [1] is -0.9% (inactive); in assay [3], -84.4% (inactive); in assay [7], 8.92% (inactive); in assay [8], 28.8% (inactive). Besides, the inhibition of aggregation in assay [2] is -6.8% (inactive). Moreover, the nuclei count in assay [2] is 98.7%; in assay [3] it was 112%. For the same compound, the fluorescence slope in assay [4] was -0.581 (inactive). Moreover, the NADPH fluorescence slope in assay [5] was -4.7e-05 (inactive). Besides, the slope in assay [6] was 0.0057 (inactive).
Turning to `O=C(Nn1c(C2CC2)nc2ccccc2c1=O)c1ccco1`, the cell count in assay [1] came out at 579. Also, the inhibition was -12.1% (inactive) in assay [1], -38.3% (inactive) in assay [3], 9.09% (inactive) in assay [7] and 23.5% (inactive) in assay [8]. In addition, in assay [2], the inhibition of aggregation was 9.9% (inactive). Besides, the nuclei count is 95.2% in assay [2] and 116% in assay [3]. For the same compound, in assay [4], the fluorescence slope is -0.48 (inactive). In addition, the NADPH fluorescence slope in assay [5] is 6.6e-05 (inactive). In assay [6], the slope was 0.00689 (inactive).
Consider `Cc1cc(=O)n2nc(N3CCCC(C(=O)N4CCc5ccccc54)C3)sc2n1` (centres undefined), for which the cell count in assay [1] is 487. For the same compound, the inhibition is -7.5% (inactive) in assay [1], -54.6% (inactive) in assay [3], 18.4% (inactive) in assay [7] and 37.1% (inactive) in assay [8]. For the same compound, in assay [2], the inhibition of aggregation was -1.6% (inactive). Besides, the nuclei count in assay [2] was 97%; in assay [3], 103%. Also, the fluorescence slope in assay [4] is -0.324 (inactive). Also, the NADPH fluorescence slope in assay [5] was -6.9e-05 (inactive). In assay [6], the slope was 0.00401 (inactive).
For the compound `COc1ccc(-c2nc(C)sc2CC(=O)O)cc1`, in assay [1], the cell count worked out at 533. In addition, the inhibition in assay [1] was -15.7% (inactive); in assay [3] it was -1.1% (inactive); in assay [7], 11.4% (inactive); in assay [8] it was 28.3% (inactive). The inhibition of aggregation in assay [2] was 21% (inactive). The values for the nuclei count in assay [2] and in assay [3] were 93.9% and 101%, respectively. The fluorescence slope in assay [4] was -0.463 (inactive). Further, the NADPH fluorescence slope in assay [5] is -8.6e-06 (inactive). Moreover, in assay [6], the slope is 0.00658 (inactive).
Consider `O=C(CCCNS(=O)(=O)c1ccccc1)NCc1ccco1`, for which the cell count in assay [1] is 242. Moreover, the inhibition was -6.9% (inactive) in assay [1], 27.9% (inactive) in assay [3], 12.9% (inactive) in assay [7] and 10.4% (inactive) in assay [8]. The inhibition of aggregation in assay [2] is 22.9% (inactive). Further, the nuclei count in assay [2] is 80.7%; in assay [3], 80.8%. The fluorescence slope in assay [4] is -0.425 (inactive). For the same compound, the NADPH fluorescence slope in assay [5] was -1.4e-05 (inactive). For the same compound, the slope in assay [6] is 0.00453 (inactive).

Broadly, the inhibition is the relative decrease from the control value, in per cent.
